Data: PubChem BioAssay (NCATS)
Results filed as inconclusive are left out. Entries that show only a call come without a potency. Values without a mark were called inactive. Activity calls are given as the source filed them. Calls come from the whole dose curve; as a rule, active = well fitted inhibition curve with a large enough effect; inconclusive = small, poorly fitted or top-dose-only effect; inactive = flat fitted curve, though single readings scatter. Where a SMILES comes first, the peptide text is derived from it. The star is where a group is joined. AFC = O=c1cc(C(F)(F)F)c2ccc(N*)cc2o1

Molecular target: Calcium and integrin-binding protein 1 (Homo sapiens) (UniProt Q99828)
Experiment: Primary qHTS for Identification of Calcium Integrin Binding Protein 1 (CIB1) Competitor (AID 1508620); note: top concentration of the series differs between compounds
Conditions: CIB1-GST / FITC-alphaIIb peptide fluorescence polarization; series mostly up to 114 µM
Outline: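 Fluorescence polarization competition: GST-tagged CIB1 (1 uM final) preincubated with compound 15 min at room temperature, then FITC-labelled alphaIIb peptide (100 nM final) added. After 15 min at room temperature, polarization read at Ex 480/Em 540.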

Sequence of Calcium and integrin-binding protein 1 (Homo sapiens) (Q99828 whole entry, looked up): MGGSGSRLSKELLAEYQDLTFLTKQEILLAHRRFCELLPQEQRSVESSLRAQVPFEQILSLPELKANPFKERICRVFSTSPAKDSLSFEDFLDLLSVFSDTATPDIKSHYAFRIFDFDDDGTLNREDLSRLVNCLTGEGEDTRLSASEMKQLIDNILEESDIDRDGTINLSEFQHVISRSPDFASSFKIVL

SMILES	Potency	activity change, negative = inhibition
COC1=CC(=O)CC(C)C12Oc1cc(OC)cc(O)c1C2=O (centres undefined)	inactive	
CC1=CC(=O)[C@H]2C(C)(C)CCC[C@]2(C)[C@@]1(O)CO	inactive	
COc1c/c(=C2\C=c3ccccc3=N2)[nH]/c1=C\c1[nH]c(C)cc1C	inactive	
N=c1nc2n(cc1F)C1OC(CO)C(O)C1O2 (centres undefined)	inactive	
CC(=O)N[C@@H](Cc1c[nH]c2ccccc12)C(=O)N[C@@H](CCC(=O)O)C(=O)N[C@@H](Cc1cnc[nH]1)C(=O)N[C@@H](CC(=O)O)C(=O)Nc1ccc2c(C(F)(F)F)cc(=O)oc2c1 (Ac-WEHD-{AFC})	inactive	
CC(C(O)/C=C/C(C)(C)O)C1CCC2(C)C3C(=O)C=C4C(CCC(O)C4(C)C)C3(C)CCC12C (centres undefined)	inactive	
CC1=C(CCC(C)O[C@@H]2O[C@H](CO)[C@@H](O)[C@H](O)[C@H]2O)C(C)(C)CCC1=O (some centres undefined)	inactive	
C=C1C(=O)O[C@H]2C1[C@H](OC(=O)/C(=C/CO)COC(=O)/C(C)=C/CO)CC(=C)[C@@H]1CC(=O)[C@@H](C)[C@@H]12 (some centres undefined)	inactive	
CC1(C)CCC2(C(=O)OC3OC(CO)C(O)C(O)C3O)CCC3(C)C(=CCC4C5(C)CCC(O)C(C)(C(=O)O)C5CCC43C)C2C1O (centres undefined)	inactive	
COc1cc(O)cc(C)c1C(=O)O[C@H]1[C@@H](OC(C)=O)[C@H](n2ccc(=O)[nH]c2=O)O[C@@H]1CO	inactive	
CC1=C(/C=C/C(C)=C\C=C\C(C)=C/C(=O)O)C(C)(C)CCC1	inactive	
O=C(c1ccc2nccnc2c1)N1CCCCC1	inactive	
C=C1CCC2C(C)(C(=O)O)CCCC2(C)C1CCC(C)CC(=O)O (centres undefined)	inactive	
C[C@@]1(O)[C@H](O)[C@@H](CO)O[C@H]1n1ccc(N)nc1=O	inactive	
Cn1cncc1C(N)(c1ccc(Cl)cc1)c1ccc2c(c1)c(-c1cccc(Cl)c1)cc(=O)n2C (centres undefined)	inactive	
CC1=CCC(C(C)(C)O[C@@H]2O[C@H](CO[C@@H]3O[C@@H](C)[C@H](O)[C@@H](O)[C@H]3O)[C@@H](O)[C@H](O)[C@H]2O)CC1 (some centres undefined)	inactive	
CCOC(=O)C(CCc1ccccc1)NC1CSC(c2cccs2)CN(CC(=O)O)C1=O (centres undefined)	inactive	
O=C(/C=C/c1ccccc1)OC[C@]12O[C@H]1[C@@H](O)[C@@H]1C=CO[C@@H](O[C@@H]3O[C@H](CO)[C@@H](O)[C@H](O)[C@H]3O)[C@@H]12	inactive	
CC1CCC2C(C)(C)[C@@H](O)CC[C@]2(C)C12Cc1c(O)cc3c(c1O2)CN(C(CCC(=O)O)C(=O)O)C3=O (some centres undefined)	inactive	
COc1ccc(/C=C/C(=O)O[C@@H]2[C@@H](O)[C@@H](O)[C@H](O[C@@H]3C=C(CO)[C@H]4[C@H](O[C@@H]5O[C@H](CO)[C@@H](O)[C@H](O)[C@H]5O)OC=C[C@H]43)O[C@H]2C)cc1O	inactive	
CC(CO)C1CCC2(C)CC3C(CO)CC(O)C3C(C)(O)C/C=C/12 (centres undefined)	inactive	
CC1(C)CC[C@]2(C(=O)O[C@@H]3O[C@H](CO[C@@H]4O[C@H](CO)[C@@H](O)[C@H](O)[C@H]4O[C@@H]4O[C@H](CO)[C@H](O)[C@H](O)[C@H]4O)[C@@H](O)[C@H](O[C@@H]4O[C@H](CO)[C@@H](O)[C@H](O)[C@H]4O)[C@H]3O)CC[C@]3(C)C(=CCC4[C@@]5(C)CC[C@H](O[C@@H]6OC[C@@H](O)[C@H](O)[C@H]6O)[C@@](C)(C(=O)O)C5CC[C@]43C)[C@@H]2C1 (some centres undefined)		0.475% [at 12.4 µM]
Nc1ncnc2c([C@@H]3N[C@H](CO)[C@@H](O)[C@H]3O)c[nH]c12	inactive	
CC(=O)NC1C(OC(C)(C)C2CCC3(C)C=C(C4CCC5C4(C)CC(O)C4OC(C(C)(C)O)CCC45C)CCC3O2)OC(CO)C(O)C1O (centres undefined)	inactive	
CC(=O)OC1C[C@]2(C)C(O)CC(C)=C[C@H](OC(=O)c3ccc(O)cc3)C2[C@]1(O)C(C)C (some centres undefined)	inactive	
OC[C@H]1O[C@@H](O[C@H]2[C@H](OCCc3ccccc3)O[C@H](CO)[C@@H](O)[C@@H]2O)[C@H](O)[C@@H](O)[C@@H]1O	inactive	
O=C(O)c1ccc(CN2CCC(CN[C@@H]3C[C@H]3c3ccccc3)CC2)cc1	inactive	
C[C@]12C=C[C@@]3(CCC4[C@](C)(CO)CCC[C@@]4(C)C3CC1)C2 (some centres undefined)	inactive	
C=C1[C@H](OC(C)=O)[C@H]2[C@@H](OC(C)=O)[C@](C)(OC(C)=O)C[C@]2(OC(C)=O)C(=O)[C@H](C)/C=C/C(C)(C)C(=O)[C@H](OC(=O)C(C)CC)[C@H]1OC(C)=O (some centres undefined)	inactive	
